# Test results published in PubChem BioAssay (NCI).
# The panel holds about 79,000 compounds, 15% with a hit somewhere; the sample as a whole holds those more often. Values without a mark were called inactive. Rule as the data show it: active = growth inhibition above about 70%; inactive = the rest.
# Assay: NCI Yeast Anticancer Drug Screen. Data for the cln2 rad14 strain (AID 165);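 also: 0% = growth equal to vehicle treated cultures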
# Conditions: S. cerevisiae cln2 rad14 strain, at 50.0 µM, active compounds read high
# Outline: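 The screen exposed genetically defined yeast (cln2 rad14) to test compounds and scored growth inhibition relative to vehicle-treated controls.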
row,Structure (SMILES),growth inhibition [%]
1,Cc1ccc(S(=O)(=O)N/N=C2\CCC3CC2C3(C)C)cc1 (stereo not given),-20.1
2,CC1=C(CC2C(=O)N(c3ccccc3)S(=O)(=O)NC2C)C(=O)N(c2ccccc2)S(=O)(=O)N1C (stereo not given),-17.1
3,O=C(Nc1nncs1)c1ccncc1,7.1
4,Cc1c(Cl)cccc1NC(=O)C1CC(Br)C(Br)CC1C(=O)O (stereo not given),-48.5
5,CCN(CC)CCCNc1cc(OC)c(Cl)c2cccnc12,35.9
6,Cc1ccc(C(=O)NO)cc1,-4.65
7,NC(N)=NS(=O)(=O)c1ccc(NC(=O)c2cccc3c(N)c4ccccc4nc23)cc1,8.65
8,CCCCCCCSCC1OC(n2cnc3c(N)ncnc32)C(O)C1O (stereo not given),5.5
9,C=CC1CC1(Cl)Cl (stereo not given),-50.2
10,CC1=C/C(=C(/c2cccc(S(=O)(=O)O)c2)c2cc(C)c(O)c(C(=O)O)c2)C=C(C(=O)O)C1=O,25.2
11,Cc1nn(-c2ccccc2)c2c1N=C(C(=O)O)CC(c1ccccc1)=N2,28.1
12,O=C1C[CH]([Ge](=[O])[O][Ge](=[O])[CH]2CC(=O)NC(=O)N2)NC(=O)N1 (stereo not given),16.6
13,O=c1cccccc1Cl,5.6
14,COc1cccc(NC(=S)/C(=C(/[O-])c2ccc([N+](=O)[O-])cc2)[n+]2cccc3ccccc32)c1,33.2
15,CC1(C)N=C(/C(Cl)=[N+](/[O-])C(=O)c2ccc(F)cc2)C(C)(C)N1O,16.7
16,CC1(C)CC([N+](C)(C)CCCCCC[N+](C)(C)C2CC(C)(C)N(O)C(C)(C)C2)CC(C)(C)N1O,-4.3
17,CCOC(=O)CC(=O)Nc1cc(C)cc(C)n1,32.6
18,COC(=O)NC(Cc1ccccc1)NC(=O)OC(C)(C)C (stereo not given),-0.95
19,CCCNc1cc2c(cc1Br)-c1ccccc1C2=O,-16.1
20,Oc1ccccc1C=Nc1ccc(I)cc1.Oc1ccccc1C=Nc1ccc(I)cc1.[Co],9.45

row,Structure (SMILES),growth inhibition [%]
1,CC1=C(C)CC2C(=O)c3c(O)ccc(O)c3C(=O)C2C1 (stereo not given),4.15
2,COc1ccc(Cc2ccccc2)cc1,7.8
3,O=C(COc1ccc(Cl)cc1)Nc1nccs1,5.7
4,Cc1cc(Cl)c(Cl)cc1Cl,-4
5,COC(=O)c1cc(OC)c(O)c(OC)c1,-12.3
6,OCc1cc(Cl)cc(Cc2cc(Cl)cc(Cc3cc(Cl)cc(Cc4cc(Cl)cc(Cc5cc(Cl)cc(CO)c5O)c4O)c3O)c2O)c1O,-28.4
7,O=C(Cc1ccccc1)c1c[nH]c2c(O)ccc(O)c12,-49.1
8,CCCC(=O)OCC(C)(C)CC(C)C,-5.55
9,CC(=O)NC1C(O)C(NC(C)=O)C(OC(C)=O)C(OC(C)=O)C1OC(C)=O (stereo not given),-15.4
10,O=C(NC1C2CC3CC(C2)CC1C3)c1cc(/C=C/c2ccccc2)[nH]c(=S)n1 (stereo not given),12.2
11,CCCCCCCCCCCCCCCCCC(=O)O,-5.75
12,[O-][N+]1(CC[N+]2([O-])CCCCC2)CCCCC1,-37.3
13,C=CCS(=O)(=O)c1ccc(Cl)cc1,-24.6
14,CC(C)C1OC2(CCCCC2)OCC1(C)C (stereo not given),-8.35
15,CC(=O)Oc1ccc(NCNc2ccc(OC(C)=O)cc2)cc1,-26.6
16,CC1S(=O)(=O)OCCCOS1(=O)=O,-13.2
17,Cc1cc(N(CCC#N)CCC#N)ccc1/C=C(\NC(=O)/C=C/c1ccccc1)C(=O)N=[N+]=[N-],-19.4
18,CC1CC(c2ccccc2)S(=O)(=O)O1 (stereo not given),-12.2
19,Cc1ccc(-c2cc(=O)c3cc(C)c(C)c(C(=O)O)c3o2)cc1,19.9
20,Cc1ccc(S(=O)(=O)NCNS(=O)(=O)c2ccc(C)cc2)cc1,14
